Unmarked numbers belong to inactive results. This is one part of the list. Calls of active or inactive are those of the source. Unless noted, no stated cut-off is given here; in the data, active means inhibition above about 33%; inactive means the rest.
Key:
[1] = biological target: Nuclear receptor coactivator 3 (Homo sapiens) (UniProt Q9Y6Q9); experiment: NCOA3 GAL4-fusion reporter inhibition – cell-based, luminescence, quadruplicate, confirmation (AID 588792;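 active means mean inhibition over 43.08%, the solvent-only control mean plus 3 SD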;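 further: 0% = DMSO treated cells and 100% = gossypol at 36 µM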); settings: HEK293 GAL4-SRC3 luciferase reporter, at 3.6 µM, hits give high values
[2] = tested on: transactivating tegument protein VP16 (Human herpesvirus 1), Gal4-VP16 luciferase reporter; experiment: repression of VP16-driven luciferase reporter – cell-based, luminescence, high throughput, counter-screen for SRC3 inhibitor project (AID 588794; in the data active means inhibition above about 30%); settings: mammalian cells, at 3.6 µM, hits give high values
[3] = biological target: Nuclear receptor coactivator 1 (Homo sapiens) (UniProt Q15788); experiment: NCOA1 GAL4-fusion reporter inhibition – cell-based, luminescence, quadruplicate, confirmation (AID 588820;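 active means mean inhibition above 46.68%, the untreated control wells mean plus 3 SD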;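 further: 0% = DMSO wells and 100% = gossypol 36 µM treated wells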); settings: HEK293 GAL4-SRC1 luciferase reporter, at 3.6 µM, hits give high values
[4] = repression of VP16-driven luciferase reporter – cell-based, luminescence, high throughput, counter-screen for SRC1 inhibitor project (AID 588824; in the data active means inhibition above about 25%); settings: cell-based VP16 transactivation luciferase luminescence; at 3.6 µM; hits give high values
[5] = biological target: Photoreceptor-specific nuclear receptor (Homo sapiens) (UniProt Q9Y5X4); experiment: retest of NR2E3-NCOR disrupting agonists – cell-based, luminescence, CHO-S two-hybrid, confirmation (AID 624378;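 active means average inhibition above a cutoff equal to the mean inhibition of all tested compounds plus one SD, cut at about 70% in these data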;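 further: 0% = DMSO in NR2E3 cells and 100% = DMSO in cells lacking NR2E3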); settings: CHO-S mammalian two-hybrid NR2E3-NCOR, luciferase luminescence; at 3.98 µM; hits give high values
[6] = nonselective effects on VP16 transactivation – cell-based, luminescence, CHO-S, high throughput, counter-screen for NR2E3 agonist project, confirmation (AID 624379;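 active means mean inhibition above a cutoff equal to the average over all tested compounds plus one standard deviation, cut at about 70% in these data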;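 further: 0% = DMSO with VP16-transfected cells and 100% = DMSO with cells lacking VP16; higher means less reporter light so more repression of VP16 activity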); settings: CHO-S GAL4-VP16 luciferase reporter, at 3.98 µM, hits give high values
[7] = StAR promoter reporter inhibitors, counter-screen for LRH-1 inverse agonist project, cell-based, luminescence, high throughput (AID 651611; in the data active means inhibition above about 28%); settings: StAR promoter luciferase reporter counterscreen, at 3.6 µM, hits give high values
[8] = biological target: Nuclear receptor subfamily 5 group A member 2 (Homo sapiens) (UniProt O00482); experiment: NR5A2 activity suppression in reporter cells – cell-based, luminescence, confirmation (AID 651613; in the data active means inhibition above about 42%;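 further: HEK293T cells co-transfected with LRH-1 and StAR promoter luciferase reporter; 0% = vehicle wells and 100% = parental cells lacking receptor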); settings: cell-based LRH-1 luciferase reporter, inverse agonism; at 3.6 µM; hits give high values
[9] = biological target: Steroidogenic factor 1 (Homo sapiens) (UniProt Q13285); experiment: inverse agonism at SF1 nuclear receptor – cell-based, luminescence, high throughput, counter-screen for LRH-1 inverse agonist project (AID 651614; in the data active means inhibition above about 44%;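 further: cells cotransfected with StAR promoter reporter and SF1 expression vector; 0% = vehicle on cells with receptor and 100% = vehicle on cells lacking receptor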); settings: cell-based SF1 luciferase reporter, at 3.6 µM, hits give high values
[10] = compounds suppressing VP16-driven luciferase signal – cell-based, luminescence, high throughput, counter-screen for LRH-1 inverse agonist project (AID 651615); settings: Gal4-VP16 luciferase reporter cells, at 3.6 µM, hits give high values
[11] = tested on: transactivating tegument protein VP16 (Human herpesvirus 1); experiment: compounds suppressing VP16-driven luciferase signal – cell-based, luminescence, single concentration, counter-screen for SRC2 inhibitor project (AID 652007; in the data active means inhibition above about 36%); settings: cell-based VP16 transactivation luciferase reporter, at 8.9 µM, hits give high values
[12] = biological target: Nuclear receptor coactivator 2 (Homo sapiens) (UniProt Q15596); experiment: inhibition of GAL4-SRC2 driven luciferase expression – cell-based, luminescence, HEK293, triplicate, confirmation (AID 652008;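 active means mean inhibition above 46.5%, the solvent-only control mean plus 3 SD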;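 further: 0% = DMSO-treated cells and 100% = Gossypol at 36 µM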); settings: HEK293 GAL4-SRC2 luciferase reporter, at 8.9 µM, hits give high values
[13] = VP16-driven transactivation reporter suppression – cell-based, luminescence, HEK293, counter-screen for COUP-TFII antagonist project (AID 687007; in the data active means inhibition above about 13%); settings: HEK293 Gal4-VP16 luciferase reporter, at 8.5 µM, hits give high values
[14] = biological target: COUP transcription factor 2 (Homo sapiens) (UniProt P24468); experiment: retest of COUP-TFII reporter suppressors – cell-based, luciferase reporter, HEK293, triplicate, confirmation (AID 687008;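 active means mean inhibition over three repeats above a set limit taken from the earlier primary screen, cut at about 38% in these data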;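 further: 100% = cells given the luciferase reporter alone without the COUP-TF2 vector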); settings: HEK293 NGFI-A luciferase reporter, luminescence; at 8.5 µM; hits give high values
[15] = biological target: Galanin receptor type 2 (Homo sapiens) (UniProt O43603); experiment: blockers of human galanin receptor 2 – cell-based, confirmation (AID 866; in the data active means inhibition above about 27%;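 further: cells stimulated with galanin at about its EC80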); settings: GALR2-expressing cells, antagonist mode, at 4 µM, hits give high values
[16] = nonspecific BLA reporter inhibition – CHO NFAT-bla cells, FRET readout, counter-screen for GALR2 antagonist project, confirmation (AID 867;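 active means inhibition above the mean inhibition across tested compounds plus 3 SD, cut at about 27% in these data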;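 further: 0% = 500 nM thapsigargin stimulated wells and 100% = unstimulated BSA only wells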); settings: beta-lactamase FRET, thapsigargin-stimulated, at 4.2 µM, hits give high values
[17] = biological target: Receptor-interacting serine/threonine-protein kinase 2 (Homo sapiens) (UniProt O43353); experiment: inhibitors of RIPK2 association with NOD2 – fluorescence, CHO cells, BLA complementation, triplicate, confirmation (AID 624370;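 active means mean inhibition across replicates above a set limit taken from the earlier primary screen, cut at about 21% in these data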;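 further: 0% = DMSO-only wells and the high end = clavulanate BLA-blocked wells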); settings: CCF4 FRET, at 4.98 µM, hits give high values
[18] = BLA reporter readout interference – cell-based, CHO-K1 CMV-bla, CCF4 FRET, fluorescence, artefact control for NOD2-RIPK2 interaction inhibitor project, confirmation (AID 624371;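 active means mean inhibition above the low-control mean inhibition plus three low-control SD, cut at about 11% in these data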;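 further: 0% = DMSO only wells and 100% = clavulanate high control wells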); settings: CCF4 FRET ratio, counterscreen, at 4.98 µM, hits give high values

Sequence of Nuclear receptor coactivator 3 (Homo sapiens) (Q9Y6Q9 whole entry, looked up, the tested form may be a part): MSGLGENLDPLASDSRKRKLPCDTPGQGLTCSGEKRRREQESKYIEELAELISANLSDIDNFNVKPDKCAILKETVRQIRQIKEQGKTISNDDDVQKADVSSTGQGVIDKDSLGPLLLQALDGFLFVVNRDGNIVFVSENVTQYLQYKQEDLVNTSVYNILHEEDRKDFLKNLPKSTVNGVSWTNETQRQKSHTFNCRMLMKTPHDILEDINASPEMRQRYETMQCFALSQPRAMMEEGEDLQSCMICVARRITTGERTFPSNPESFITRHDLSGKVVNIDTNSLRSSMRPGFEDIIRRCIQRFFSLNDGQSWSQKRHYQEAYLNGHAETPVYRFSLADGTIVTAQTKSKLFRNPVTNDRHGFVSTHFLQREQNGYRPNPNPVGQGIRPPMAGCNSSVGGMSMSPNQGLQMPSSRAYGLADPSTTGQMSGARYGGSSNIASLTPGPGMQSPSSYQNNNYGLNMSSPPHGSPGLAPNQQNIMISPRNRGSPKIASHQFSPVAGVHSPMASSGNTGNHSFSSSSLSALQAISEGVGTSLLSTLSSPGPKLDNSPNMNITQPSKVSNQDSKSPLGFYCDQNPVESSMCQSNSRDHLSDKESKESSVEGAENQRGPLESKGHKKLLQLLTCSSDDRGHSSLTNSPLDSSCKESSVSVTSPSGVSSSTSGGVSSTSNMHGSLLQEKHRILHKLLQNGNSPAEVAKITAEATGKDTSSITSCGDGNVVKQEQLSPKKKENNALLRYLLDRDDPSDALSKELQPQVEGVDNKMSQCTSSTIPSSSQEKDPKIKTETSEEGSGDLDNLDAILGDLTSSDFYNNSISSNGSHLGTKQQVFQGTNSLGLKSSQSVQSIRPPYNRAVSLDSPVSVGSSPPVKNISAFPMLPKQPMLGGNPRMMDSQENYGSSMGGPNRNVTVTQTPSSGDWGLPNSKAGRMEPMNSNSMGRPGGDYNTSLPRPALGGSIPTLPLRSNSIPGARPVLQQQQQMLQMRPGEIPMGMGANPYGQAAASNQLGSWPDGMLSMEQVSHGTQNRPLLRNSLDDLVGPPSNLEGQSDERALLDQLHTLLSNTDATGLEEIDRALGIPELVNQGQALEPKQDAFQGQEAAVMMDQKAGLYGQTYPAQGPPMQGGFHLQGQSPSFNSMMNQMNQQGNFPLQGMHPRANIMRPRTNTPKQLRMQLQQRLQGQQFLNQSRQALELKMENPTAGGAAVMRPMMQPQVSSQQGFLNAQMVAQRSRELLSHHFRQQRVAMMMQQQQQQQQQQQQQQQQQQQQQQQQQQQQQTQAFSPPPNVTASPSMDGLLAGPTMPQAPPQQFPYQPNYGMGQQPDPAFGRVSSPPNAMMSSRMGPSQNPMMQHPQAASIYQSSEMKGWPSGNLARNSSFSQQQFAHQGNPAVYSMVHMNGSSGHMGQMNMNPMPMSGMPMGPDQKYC
Sequence of Nuclear receptor subfamily 5 group A member 2 (Homo sapiens) (O00482 whole entry, looked up): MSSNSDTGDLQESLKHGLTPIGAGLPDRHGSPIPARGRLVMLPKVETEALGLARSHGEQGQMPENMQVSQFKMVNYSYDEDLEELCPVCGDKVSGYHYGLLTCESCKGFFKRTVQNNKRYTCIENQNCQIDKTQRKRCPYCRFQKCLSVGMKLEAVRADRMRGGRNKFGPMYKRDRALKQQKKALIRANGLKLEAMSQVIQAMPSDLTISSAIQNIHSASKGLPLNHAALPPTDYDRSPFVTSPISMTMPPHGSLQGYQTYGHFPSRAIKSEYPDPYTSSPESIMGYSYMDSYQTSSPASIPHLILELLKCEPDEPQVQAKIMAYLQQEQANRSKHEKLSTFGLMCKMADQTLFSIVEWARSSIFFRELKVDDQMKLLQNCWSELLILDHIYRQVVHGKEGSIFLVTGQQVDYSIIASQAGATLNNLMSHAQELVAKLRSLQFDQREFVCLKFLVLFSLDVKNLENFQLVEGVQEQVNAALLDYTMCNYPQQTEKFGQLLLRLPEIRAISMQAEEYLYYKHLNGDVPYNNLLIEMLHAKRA
Sequence of Steroidogenic factor 1 (Homo sapiens) (Q13285 whole entry, looked up, the tested form may be a part): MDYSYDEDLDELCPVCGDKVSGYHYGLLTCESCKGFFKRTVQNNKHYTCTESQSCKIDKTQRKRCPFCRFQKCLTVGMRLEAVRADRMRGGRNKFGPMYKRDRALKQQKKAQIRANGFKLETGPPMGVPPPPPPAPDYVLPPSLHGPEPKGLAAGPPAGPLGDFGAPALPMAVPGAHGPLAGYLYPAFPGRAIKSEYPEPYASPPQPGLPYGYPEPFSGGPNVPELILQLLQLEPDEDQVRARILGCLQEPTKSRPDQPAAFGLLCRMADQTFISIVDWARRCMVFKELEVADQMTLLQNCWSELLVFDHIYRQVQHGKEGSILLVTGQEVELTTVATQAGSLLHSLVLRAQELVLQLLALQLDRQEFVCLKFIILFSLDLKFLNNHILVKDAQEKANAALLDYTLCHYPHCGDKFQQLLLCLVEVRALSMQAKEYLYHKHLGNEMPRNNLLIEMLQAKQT
Sequence of Photoreceptor-specific nuclear receptor (Homo sapiens) (Q9Y5X4 whole entry, looked up): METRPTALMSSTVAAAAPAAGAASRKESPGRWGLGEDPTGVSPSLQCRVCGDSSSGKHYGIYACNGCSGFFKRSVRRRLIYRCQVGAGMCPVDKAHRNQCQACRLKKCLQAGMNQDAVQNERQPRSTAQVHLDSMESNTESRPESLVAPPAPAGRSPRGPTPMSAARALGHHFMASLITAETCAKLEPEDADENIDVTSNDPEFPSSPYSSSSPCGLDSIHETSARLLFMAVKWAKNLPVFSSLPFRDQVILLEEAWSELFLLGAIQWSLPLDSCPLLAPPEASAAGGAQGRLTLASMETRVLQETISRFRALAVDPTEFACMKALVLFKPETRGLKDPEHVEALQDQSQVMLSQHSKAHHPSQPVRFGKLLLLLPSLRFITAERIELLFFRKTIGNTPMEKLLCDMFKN
Sequence of Nuclear receptor coactivator 1 (Homo sapiens) (Q15788 whole entry, looked up, the tested form may be a part): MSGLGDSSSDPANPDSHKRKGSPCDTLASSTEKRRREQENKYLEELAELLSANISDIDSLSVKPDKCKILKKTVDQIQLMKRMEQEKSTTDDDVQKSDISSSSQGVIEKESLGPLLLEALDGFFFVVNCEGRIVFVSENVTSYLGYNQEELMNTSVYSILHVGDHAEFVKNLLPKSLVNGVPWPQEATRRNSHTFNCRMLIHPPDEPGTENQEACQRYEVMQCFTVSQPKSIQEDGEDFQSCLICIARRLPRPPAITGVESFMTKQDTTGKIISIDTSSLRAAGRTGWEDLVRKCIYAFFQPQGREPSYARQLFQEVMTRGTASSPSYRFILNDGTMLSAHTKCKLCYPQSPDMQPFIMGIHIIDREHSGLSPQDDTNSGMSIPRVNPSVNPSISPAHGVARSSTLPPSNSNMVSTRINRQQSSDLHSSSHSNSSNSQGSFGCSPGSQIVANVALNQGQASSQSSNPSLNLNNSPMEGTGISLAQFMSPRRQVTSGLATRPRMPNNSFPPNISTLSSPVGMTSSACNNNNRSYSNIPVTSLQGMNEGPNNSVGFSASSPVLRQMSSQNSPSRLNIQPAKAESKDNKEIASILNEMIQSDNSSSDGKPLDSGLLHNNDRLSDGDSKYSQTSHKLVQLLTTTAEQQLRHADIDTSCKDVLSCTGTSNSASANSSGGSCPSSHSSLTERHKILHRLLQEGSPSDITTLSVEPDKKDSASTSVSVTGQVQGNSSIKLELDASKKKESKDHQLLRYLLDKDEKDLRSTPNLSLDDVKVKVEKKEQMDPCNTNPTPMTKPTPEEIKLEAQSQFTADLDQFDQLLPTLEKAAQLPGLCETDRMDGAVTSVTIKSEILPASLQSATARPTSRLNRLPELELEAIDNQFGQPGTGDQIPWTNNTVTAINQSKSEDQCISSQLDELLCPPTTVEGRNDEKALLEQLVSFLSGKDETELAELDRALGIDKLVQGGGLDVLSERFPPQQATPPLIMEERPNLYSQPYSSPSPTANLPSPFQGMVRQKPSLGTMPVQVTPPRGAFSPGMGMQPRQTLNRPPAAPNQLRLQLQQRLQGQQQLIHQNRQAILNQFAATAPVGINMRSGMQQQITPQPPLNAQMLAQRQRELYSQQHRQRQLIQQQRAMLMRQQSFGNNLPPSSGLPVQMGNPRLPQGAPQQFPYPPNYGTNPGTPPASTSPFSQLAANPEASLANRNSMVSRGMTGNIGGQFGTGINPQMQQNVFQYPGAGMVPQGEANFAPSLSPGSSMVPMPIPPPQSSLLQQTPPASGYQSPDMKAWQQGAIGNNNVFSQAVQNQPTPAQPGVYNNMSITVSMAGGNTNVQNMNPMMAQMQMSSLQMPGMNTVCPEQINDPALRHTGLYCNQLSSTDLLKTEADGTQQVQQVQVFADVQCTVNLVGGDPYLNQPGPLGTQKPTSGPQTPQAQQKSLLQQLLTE
Sequence of COUP transcription factor 2 (Homo sapiens) (P24468 whole entry, looked up): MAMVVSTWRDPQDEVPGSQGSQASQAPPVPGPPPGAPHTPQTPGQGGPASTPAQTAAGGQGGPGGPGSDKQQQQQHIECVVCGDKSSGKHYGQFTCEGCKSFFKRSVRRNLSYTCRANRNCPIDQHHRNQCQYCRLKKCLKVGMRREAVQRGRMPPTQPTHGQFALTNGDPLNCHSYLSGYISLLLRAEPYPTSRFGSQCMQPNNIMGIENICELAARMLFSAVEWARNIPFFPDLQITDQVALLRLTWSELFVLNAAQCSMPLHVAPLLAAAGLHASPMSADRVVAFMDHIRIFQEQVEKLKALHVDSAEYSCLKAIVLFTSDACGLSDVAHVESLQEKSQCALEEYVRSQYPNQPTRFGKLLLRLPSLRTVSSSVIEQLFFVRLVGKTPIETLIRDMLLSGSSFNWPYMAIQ
Sequence of Galanin receptor type 2 (Homo sapiens) (O43603 whole entry, looked up): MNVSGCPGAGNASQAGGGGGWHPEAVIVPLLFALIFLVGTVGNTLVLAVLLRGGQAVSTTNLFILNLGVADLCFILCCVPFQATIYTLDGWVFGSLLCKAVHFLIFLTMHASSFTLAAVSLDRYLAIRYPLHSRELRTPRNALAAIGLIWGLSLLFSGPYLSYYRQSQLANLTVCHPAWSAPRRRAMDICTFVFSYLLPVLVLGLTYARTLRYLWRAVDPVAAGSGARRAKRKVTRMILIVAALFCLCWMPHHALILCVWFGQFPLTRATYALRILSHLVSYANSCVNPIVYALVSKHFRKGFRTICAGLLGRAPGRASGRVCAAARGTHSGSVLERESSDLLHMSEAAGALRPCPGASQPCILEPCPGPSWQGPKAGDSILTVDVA

CC(C)(C)c1ccc(Oc2ccc(N)cc2)cc1
inhibition [1]: 68.3% (active) | inhibition [2]: 61.4% (active) | inhibition [3]: 52.4% (active) | inhibition [4]: 57.7% (active) | inhibition [5]: 36.9% | inhibition [6]: 71.6% (active) | inhibition [7]: 71.2% (active) | inhibition [8]: 88.6% (active) | inhibition [9]: 78.9% (active) | inhibition [10]: 60.1% (active) | inhibition [11]: 90.2% (active) | inhibition [12]: 95.2% (active) | inhibition [13]: 91.8% (active) | inhibition [14]: 101% (active)

Clc1ccc(OCCN2CCN(c3ncnc4sccc34)CC2)cc1
inhibition [1]: 14.2% | inhibition [2]: 40.4% (active) | inhibition [3]: -17.4% | inhibition [4]: 42.2% (active) | inhibition [7]: 34.8% (active) | inhibition [8]: 58.5% (active) | inhibition [9]: 50.2% (active) | inhibition [10]: 46.7% (active)

Cc1ccc(N(CCC#N)C(=O)CCl)cc1C
inhibition [1]: 54.3% (active) | inhibition [2]: 14.7% | inhibition [3]: 7.31% | inhibition [4]: 28.4% (active) | inhibition [7]: 14.8% | inhibition [8]: 58.5% (active) | inhibition [9]: 49.2% (active) | inhibition [10]: 15.7%

CC[C@H]1CN2CCc3cc(OC)c(OC)cc3[C@@H]2C[C@@H]1C[C@H]1NCCc2cc(OC)c(OC)cc21
inhibition [15]: 102% (active) | inhibition [16]: 92.8% (active) | inhibition [1]: 98.3% (active) | inhibition [2]: 97.2% (active) | inhibition [3]: 92.6% (active) | inhibition [4]: 96.4% (active) | inhibition [17]: 30.7% (active) | inhibition [18]: -0.09% | inhibition [5]: 97.8% (active) | inhibition [6]: 99.2% (active) | inhibition [7]: 94.6% (active) | inhibition [8]: 109% (active) | inhibition [9]: 97.7% (active) | inhibition [10]: 96.4% (active)

COc1ccc(Nc2ncnc3ccc(Br)cc23)c(OC)c1
inhibition [1]: 67.1% (active) | inhibition [2]: 9.75% | inhibition [3]: 68.4% (active) | inhibition [4]: 8.18% | inhibition [5]: 85.3% (active) | inhibition [6]: 75.5% (active) | inhibition [7]: 86% (active) | inhibition [8]: 47.3% (active) | inhibition [9]: 79.2% (active) | inhibition [10]: 30.8% (active) | inhibition [11]: 32.4% | inhibition [12]: 93.8% (active) | inhibition [13]: 7.13% | inhibition [14]: 11.9%

Source: PubChem BioAssay
